In ChEMBL document CHEMBL3988442, “University of Dundee, Small-Polar-MMV Screening Library” (2021):

molecular target: AMP-activated protein kinase, AMPK (Homo sapiens) (UniProt P54646+O43741+P54619+Q9UGJ0+Q9Y478+Q13131+Q9UGI9); assay: AMP-dependent Kinase enzyme assay. An in vitro enzyme assay that detects ADP turnover that is directly proportional to AMPK activity. This uses naive AMPK that is activated during the assay with MK-8722; format: functional; design: scale not given: direction of the effect not stated beside the values; details: 30 µM

Compound	Percent Effect [%]
Cc1nc2c(c(NCC(=O)NC(C)C)n1)Cc1ccccc1OC2	5.96
CN(Cc1cnn(C)c1)C(=O)Nc1cccnc1-n1cccn1	0.000815
Cc1cnn(C2CN(CC(O)COc3ccc(C#N)cc3)C2)c1 (centres undefined)	-78.4
Cc1ccccc1Cc1nc(CSc2nnc(N)n2C2CC2)no1	7.43
Cc1ccccc1-n1cc(CN(C)C[C@@H]2CCCN3CCCC[C@H]23)cn1	-2.73
COCCCC1CCCN(Cc2c(C)ccc3ncccc23)C1 (centres undefined)	-4.38
O=C1NC(C(=O)NCc2cccnc2Oc2ccc(F)c(F)c2)CO1 (centres undefined)	0.367
CCOCCN1CCN(c2ccc(C#N)cn2)CC1CC (centres undefined)	6.68
OCC1(NCc2cccc(-n3cccn3)c2)CCOCC1	-1.31
Cc1ocnc1C(=O)N1CC[C@@]2(O)CCN(C(=O)N3CCCC3)C[C@H]2C1	6.59
FC(F)(F)c1cccc(OC2CCN(Cc3c[nH]cn3)CC2)c1	18
CCN(CC1CCCO1)C(=O)NCCNC(=O)c1ccccc1F (centres undefined)	1.37
CN1CC=C(CCN(C)C(=O)CCc2ccccc2)CC1	-0.771
COc1ccccc1CN(Cc1nc(Cc2ccccc2)no1)C1CC1	12.8
Cc1nc(CN2CCCCC2Cn2cccn2)nc2ccccc12 (centres undefined)	0.0601
CC(NC(=O)NC1CCN(Cc2ccncc2)CC1)c1ccc(F)cc1 (centres undefined)	7.79
Cc1cc(N(C)C)nc(N2CCn3c(nnc3C(C)C)C2)n1	8.26
COC(=O)c1cccc(S(=O)(=O)NCC(c2ccco2)N2CCCC2)c1 (centres undefined)	-6.45
CNS(=O)(=O)CC(=O)N1CCC(c2cc3ccccc3[nH]2)CC1	16.4
CCCc1noc(C[S+]([O-])CC(=O)NCc2ccccc2)n1 (centres undefined)	-0.224

Compound	Percent Effect [%]
O=C1CN([C@@H]2CC[C@@H](NS(=O)(=O)c3ccc(F)cc3)[C@H]2O)CCN1	2.53
CN(C)c1cc(N(C)Cc2cc(C(C)(C)C)n[nH]2)ncn1	-16.4
CCc1noc(C(C)Sc2nnc(C3CC3)n2CC(N)=O)n1 (centres undefined)	-8.4
O=C(NCCn1ccnc1)C1COCC(=O)N1Cc1ccccc1 (centres undefined)	5.07
Cc1cc(NC(=O)CO)nn1-c1ccc(Cl)cc1Cl	-3.56
CC(C)COc1cncc(N2CCCN(c3ncccn3)CC2)n1	65.1
CC(C(N)=O)N1CCN(c2ncc(Br)cn2)CC1 (centres undefined)	-3.12
Cc1cc(C)n(C2CN(Cc3nc4cc(Cl)ccc4n3C)C2)n1	3.42
Cc1ccc(-c2ccccc2CC2CNCCNC2=O)c(C)c1 (centres undefined)	2.34
CC(C)CC(=O)N1Cc2ccccc2CC1C(=O)Nc1nccs1 (centres undefined)	-4.39
Cc1cnn(C2CN(c3ccccc3S(=O)(=O)C(F)(F)F)C2)c1	9.6
COCCNS(=O)(=O)c1c(C)sc2ccccc12	-3.2
Cc1ccc(-c2nc(CC3CCN(C)CC3)no2)cc1N1CCNC1=O	11.1
CN1CSC[C@H]1C(=O)N1CCC(Cc2ccccc2F)CC1	0.306
CCc1ncc2c(n1)CN(c1nnc(C)c(C)c1C#N)CC2	-14.7
Cc1cc(CN(C)Cc2csc(-c3cccs3)n2)n[nH]1	6.79
COc1ccc(C(C)NCCc2ccc(NC(C)=O)cc2)c(OC)c1 (centres undefined)	8.45
CCOC(=O)C1(O)CCN(C(=O)Nc2cccc(F)c2)CC1	-1.01
OCC1(CCOc2ccccc2)CCN(c2ccc(Cl)cn2)CC1	-2.64
